Most compounds without a hit are left out; they make up all but 3.1% or so of the library.
PTAP TSG101 blk – blocks PTAP/TSG101 interaction to inhibit HIV-1 budding; Potency, µM (series often up to 115 µM), for inactives: at the top dose activity change, negative = inhibition, usual class: inhibitors; 340,000 tested, under 10 active; Fluorescence polarization, FITC-PTAP peptide / Tsg101 binding; Q99816; active means well fitted inhibition curve with a large enough effect in the main read-out, with a control signal flat, not every such curve was filed as active; inconclusive means small, poorly fitted or top-dose-only effect, or effect the other way, or a change in a side signal; inactive means no such curve, though single readings can be large or run the other way; further: potency means the concentration at half of the fitted maximal effect; % of control where 0% means no effect
Target sequence (Q99816 whole entry, looked up): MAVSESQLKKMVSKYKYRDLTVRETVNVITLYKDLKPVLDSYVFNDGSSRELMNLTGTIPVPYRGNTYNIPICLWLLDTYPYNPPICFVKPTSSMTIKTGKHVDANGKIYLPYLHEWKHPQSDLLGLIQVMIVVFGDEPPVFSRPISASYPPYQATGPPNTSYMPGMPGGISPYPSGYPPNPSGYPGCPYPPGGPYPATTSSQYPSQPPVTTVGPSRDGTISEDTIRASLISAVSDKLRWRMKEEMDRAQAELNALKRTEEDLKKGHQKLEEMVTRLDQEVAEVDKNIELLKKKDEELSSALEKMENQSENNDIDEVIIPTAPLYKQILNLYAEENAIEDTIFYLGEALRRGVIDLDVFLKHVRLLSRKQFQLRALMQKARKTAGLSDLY
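FP read-out: FITC-PTAP peptide, 50 nM final, binding Tsg101 binding domain, 10 uM final; 20 min, r.t.; 10 mM HEPES pH 7.5, 0.15 M NaCl, 0.01% Tween 20, 3 mM EDTA, 0.1 mM TCEP.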
uPA surface inh – blocks generation of uPA at the cell surface | Potency, µM (titrated, usually from 38.3 µM), for the others: at the highest dose activity change, negative = inhibition, most hits filed as inhibitors | actives 0.31% (n = 330,000) | cell surface uPA generation assay, qHTS; active means well fitted inhibition curve with a large enough effect; inconclusive means small, poorly fitted or top-dose-only effect; inactive means no such curve, though single readings can be large or run the other way; tested in mouse RAW 264.7 cells; further: potency means the concentration at half of the fitted maximal effect; on the % scale 0 is the no-effect control and ±100 the full control effect; nearly all actives have a fitted effect of over 55% in size
VDR inh – vitamin D3 receptor (human) inhibition; VDR-SRC2-3 peptide fluorescence polarization, 2 h; Potency, µM, without a hit: max response, negative = inhibition, actives largely listed as inhibitors; actives 0.93% (n = 400,000); further: potency means the concentration at half of the fitted maximal effect; on the % scale 0 is the no-effect control and ±100 the full control effect
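After 23 nl compound addition and a short centrifugation, plates sat for 2 hours at ambient temperature; polarization of fluorescence then indicated loss of VDR binding to peptide SRC2-3.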
PLK1 PBD inh – inhibitors of human PLK1 polo-box domain binding; actives 2.8% (n = 360,000); AID 720504; Potency, µM, without a hit: max response, negative = inhibition, actives largely listed as inhibitors; Plk1 PBD binding of FITC phosphopeptide, fluorescence polarization; further: potency means the concentration at half of the fitted maximal effect; series mostly up to about 57 µM; on the % scale 0 is the no-effect control and ±100 the full control effect; nearly all actives have a fitted effect of over 65% in size
TSHR antagonist – human thyrotropin receptor antagonism; P16473; TSHR-expressing cells, TSH-stimulated cAMP HTRF, 2 h; stronger effect = lower value; activity change, negative = inhibition, % at 11.5 µM; actives 0.2% (n = 330,000);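 active means activity change below a set negative limit, meaning inhibition stronger than a set level, cut at about -70% in these data; inconclusive means activity change between two set negative limits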; further: on the % scale 0 is the no-effect control and ±100 the full control effect
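TSHR-expressing cells were treated with compounds, then stimulated with TSH at EC80 (4nM final) for 2 hours at 37 deg C. Cellular cAMP was measured by HTRF competition between lysate cAMP and cAMP-d2 for a cryptate-labelled anti-cAMP antibody.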
* marks the source's active call; other numbers are inactive results; ? = inconclusive; / = not tested or not shown. Unless noted, the call rests on the fitted dose curve; in most records, active means well fitted curve in the direction sought with a large enough effect; inconclusive means small, poorly fitted or top-dose-only effect, or another doubt; inactive means no such curve, though single readings can be large; an effect the other way counts as inactive or inconclusive.

SMILES	PTAP TSG101 blk	uPA surface inh	VDR inh	PLK1 PBD inh	TSHR antagonist
COc1c(C)cc(Br)cc1C(=O)NC(=S)Nc1ccc(Cl)c(C(=O)O)c1	-6%	3%	-16%	17µM*	-8
Cc1onc(-c2ccccc2Cl)c1C(=O)N1CCN(c2ccccc2)CC1	/	-17%	-16%	-8%	-3
CCC1=NN2C(=N)/C(=C\c3ccc(OCCOc4ccccc4)c(OC)c3)C(=O)N=C2S1	/	/	/	/	-7
CCc1ccc(/C=C/C(=O)C2C(=O)c3ccccc3C2=O)cc1	-5%	-46%	?	27µM*	-20
COc1ccc(S(=O)(=O)Nc2c(C(=O)O)[nH]c3ccccc23)c(OC)c1	-6%	-1%	-12%	-11%	-4
Cn1nc(C(C)(C)C)c([N+](=O)[O-])c1C(=O)NCCO	0%	-7%	?	24µM*	6
Clc1ccc(C2=NNC(=NCc3ccccc3)SC2)cc1	-4%	0%	-14%	?	31
O=C(O)CC/C(=C\c1ccc(Cl)c([N+](=O)[O-])c1)c1nc2ccccc2s1	-2%	-3%	-28%	-29%	16
O=S(=O)(NC(=S)c1ccccc1)c1ccccc1	-3%	0%	-28%	?	/
O=C(Nc1cc(S(=O)(=O)N2CCCCC2)ccc1Cl)c1ccccc1NS(=O)(=O)c1ccc(F)cc1	-5%	-10%	-2%	?	-43
CCOc1ccccc1C(=O)NCc1ccc2c(c1)CCN2C(=O)c1ccccc1	/	/	16%	/	/
O=C(Nc1ccc(Cl)cc1)[C@@H]1[C@@H]2C(=O)N(c3ccc(Cl)cc3)C(=O)[C@@H]2[C@H]2C=CC=NN21	-4%	-2%	?	24µM*	8
O=C(NCc1ccccc1)N1CCN(c2ccc(F)cc2)CC1	-4%	-2%	-25%	3µM*	5
Cc1ccnc(SCc2cc(=O)c(OC(=O)c3cc([N+](=O)[O-])ccc3Cl)co2)n1	-6%	-12%	-12%	24µM*	3
CCOC(=O)C1(C)/C(=N/Nc2ccccc2)C(=O)C(=O)N1c1ccccc1 (centres undefined)	-3%	4%	?	24µM*	10
CCOC(=O)C(C(=O)OCC)c1cc(Br)c2noc3c2c1C(=O)c1ccccc1-3	?	-3%	?	1.9µM*	8
Cc1ccccc1NC(=O)Cn1c(=O)n(Cc2ccccc2)c(=O)c2sc3ccccc3c21	/	/	0%	/	/
COc1ccc(C)cc1NC(=O)C(Cc1ccccc1)NS(=O)(=O)c1ccc(Br)s1 (centres undefined)	/	/	3%	/	/
CCS(=O)(=O)c1ccc2oc(Nc3cc(C)cc(C)c3)nc2c1	-10%	/	0%	-5%	19
COc1cccc(Oc2nnnn2-c2ccccc2)c1	-1%	0%	13%	-1%	-4
COc1ccc2nc(C)cc(Sc3nc4ccccc4s3)c2c1	-4%	-15%	?	24µM*	11
COc1ccc(OCC(=O)NCc2nc(-c3ccccc3)no2)cc1	0%	3%	-16%	30µM*	/
CCOc1ccc2nc(N3C(=O)C(O)=C(C(=O)c4ccco4)C3c3ccco3)sc2c1 (centres undefined)	-6%	-21%	-4%	?	30
CCOC(=O)c1ccc(S(=O)(=O)Nc2nc3cc(S(=O)(=O)NC4=NCCCCC4)ccc3s2)cc1	-8%	-2%	?	24µM*	-7
O=C(Cn1nc(Cl)nc1Cl)c1ccccc1	-1%	0%	-7%	17µM*	-5
CC(C)c1ccc(NC(=O)CSC2=Nc3ccccc3C3=NC(CC(=O)NCc4cccs4)C(=O)N23)cc1 (centres undefined)	/	/	2%	/	/
O=C(/C=C/c1ccccc1)c1ccccn1	-8%	3%	40µM*	-14%	12
O=C(NCc1ccc(Cl)cc1)C1CCCN(c2ncnc3onc(-c4ccc(F)cc4)c23)C1 (centres undefined)	/	/	13%	/	/
CCOc1cc(CNCCO)ccc1OCC(=O)NC(C)(C)C	0%	-2%	17%	24µM*	7
